# Source: PubChem BioAssay (National Center for Advancing Translational Sciences (NCATS))
# The list is not random: actives were taken first. Their share in the collection is about 2.3%.
# Tau fibril ThT = tau fibrillization inhibition (ThT binding); recombinant tau K18 P301L, heparin-induced fibrillization, ThT fluorescence; AID 1460; 270,000 tested, 2.1% active; Potency, µM (series often up to 57.4 µM), for inactives: at the top dose activity, negative = inhibition, most hits filed as inhibitors; P10636; also: potency is read from the fitted curve at half-maximal effect; nearly all actives have a fitted effect of over 55% in size
#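 Using a mix of unlabeled (15 uM) and Alexa 594-labeled (0.24 uM) tau K18 P301L, heparin-triggered fibrillization over 6 hr at 37 C was scored by ThT fluorescence.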
# USP1-UAF1 inh = blocks the human USP1/UAF1 deubiquitinase complex | O94782 | Potency, µM (top dose mostly 57.1 µM), without a hit: at the top dose activity change, negative = inhibition, most hits filed as inhibitors | AID 743255 | 390,000 tested, 0.23% active | recombinant USP1/UAF1, Ub-Rhodamine cleavage fluorescence; also: potency is read from the fitted curve at half-maximal effect; nearly all actives have a fitted effect of over 60% in size
# Target sequence (O94782 whole entry, looked up): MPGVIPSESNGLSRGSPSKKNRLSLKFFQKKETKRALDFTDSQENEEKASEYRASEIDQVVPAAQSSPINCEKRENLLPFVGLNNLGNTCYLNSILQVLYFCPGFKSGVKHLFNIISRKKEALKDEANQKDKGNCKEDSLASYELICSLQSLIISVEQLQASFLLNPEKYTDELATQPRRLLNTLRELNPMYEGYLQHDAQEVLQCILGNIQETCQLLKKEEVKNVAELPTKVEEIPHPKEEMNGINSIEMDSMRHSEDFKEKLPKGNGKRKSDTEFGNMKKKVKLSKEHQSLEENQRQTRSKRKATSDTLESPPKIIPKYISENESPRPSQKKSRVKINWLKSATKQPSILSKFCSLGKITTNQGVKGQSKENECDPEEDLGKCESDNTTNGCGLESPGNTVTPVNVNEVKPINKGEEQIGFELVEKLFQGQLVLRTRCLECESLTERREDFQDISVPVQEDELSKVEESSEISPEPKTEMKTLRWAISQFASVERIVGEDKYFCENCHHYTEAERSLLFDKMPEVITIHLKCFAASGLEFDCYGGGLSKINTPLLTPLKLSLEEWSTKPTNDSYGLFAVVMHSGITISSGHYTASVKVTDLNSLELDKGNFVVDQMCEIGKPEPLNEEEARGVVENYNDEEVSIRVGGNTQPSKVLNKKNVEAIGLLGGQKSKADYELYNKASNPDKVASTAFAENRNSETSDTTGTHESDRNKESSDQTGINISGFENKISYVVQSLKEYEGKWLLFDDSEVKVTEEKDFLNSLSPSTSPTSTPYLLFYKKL
#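 In this screen, compounds sit with the deubiquitinase complex (1nM) for 15 min at room temperature before Ub-Rho is added at 150nM final. Fluorescence rise is then followed for 6 reads every 60 seconds.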
# Tau fibril FP = tau fibrillization inhibition (FP) | P10636 | K18 P301L tau heparin fibrillization, Alexa594 FP, 6 h | Potency, µM (top dose mostly 57.7 µM), without a hit: top-dose activity, negative = inhibition, most hits filed as inhibitors | 280,000 tested, 0.39% active | AID 1468; also: potency is read from the fitted curve at half-maximal effect; nearly all actives have a fitted effect of over 55% in size
#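 Quantitative HTS format: compounds meet 15 uM recombinant K18 P301L tau and Alexa 594-tau tracer in 100 mM sodium acetate pH 7; 20 uM heparin triggers fibrillization at 37 C over 6 hr; FP gives the signal.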
# Tau fluor counter = counter-screen for tau fibril formation inhibitors. tau K18 P301L Alexa594 fluorescence, heparin fibrillization. Potency, µM (titrated, usually from 57.7 µM), for inactives: top-dose activity change, negative = decrease. 280,000 tested, 0.93% active. AID 1463; also: potency is read from the fitted curve at half-maximal effect; nearly all actives have a fitted effect of over 55% in size
#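 Human tau K18 P301L (15 uM unlabeled, 0.24 uM Alexa 594-labeled) in 100 mM sodium acetate pH 7 with 20 uM heparin, 6 hr at 37 C. ThT 30 uM added, 1 hr ambient; Alexa 594 FP and total fluorescence read at 555/632 nm.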
# Coupling enz = inhibits coupling enzyme system, counter-screen for aldolase hits; 290,000 tested, 0.67% active; activity change, negative = inhibition, % at 58.2 µM, hits read low; AID 2472; coupling enzyme system counterscreen, AmpLite Red fluorescence; in the data active = activity change below about -30%
#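 Counterscreen lacking aldolase: glyceraldehyde-3-phosphate coupling-enzyme reagent preincubated 10 min at RT with compound (at 57.5 uM final), then substrate/coupling system with AmpLite Red added; fluorescence read at 525/598 nm after 20 min RT.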
# Active calls of the source: *; ? = inconclusive; / = no result shown; [ ] = dose if it differs, or a comment. Unless noted, calls follow the shape of the dose curve; as a rule, active = well fitted curve in the direction sought with a large enough effect; inconclusive = small, poorly fitted or top-dose-only effect, or another doubt; inactive = no such curve, though single readings can be large; an effect the other way counts as inactive or inconclusive. % is scaled to controls: 0 for no effect and ±100 for the full control effect.
SMILES,Tau fibril ThT,USP1-UAF1 inh,Tau fibril FP,Tau fluor counter,Coupling enz
CCN(C(=O)COC(=O)CCc1ccc(OC)cc1)c1c(N)n(Cc2ccccc2)c(=O)[nH]c1=O,/,-11%,/,/,/
O=C(Nc1ccc(N2CCN(C(=O)c3ccco3)CC2)cc1)c1ccc2c(c1)OCO2,?,-17%,-8%,-21%,3
CO[C@H]1COC(=O)CCC[C@H](C)[C@@H](OC)COC(=O)C/C=C\[C@@H]1C,-6%[11.5 µM],/,-3%[11.6 µM],-11%[11.6 µM],1
CN(C)c1ccc(/C=C2\N=C(c3ccc(Cl)c([N+](=O)[O-])c3)NC2=O)cc1,0.89µM*,?,-15%,?,-1
O=C(NCc1ccccn1)c1ccc2nc(C3CCCCC3)oc2c1,/,-18%,/,/,0
Nc1c(C(=O)Nc2ccc(F)cc2)sc2nc(-c3ccco3)ccc12,6.3µM*,-10%,2%,?,-1
Cc1[nH]cnc1CN1CCc2c(c3ccccc3n2C)C1=O,/,35µM*,/,/,/
Cc1ccc(N2CCN(C(=O)c3c4c(nc5ccccc35)C(=O)N(C3CCCCC3)C4)CC2)c(C)c1,?,-8%,-3%,-10%,/
COc1cccc(C2C(C(=O)/C=C/c3ccco3)=C(O)C(=O)N2CCN2CCOCC2)c1 (centres undefined),?,-27%,-4%,-7%,-33*
O=C(O)c1ccc(CNC(=O)C2CCCN2C(=O)OCc2ccccc2)cc1 (centres undefined),/,-8%,/,/,7
CC(C)C[C@H](NC(=O)[C@H](CC(C)C)NC(=O)[C@H](CCC(N)=O)NC(=O)[C@H](CO)NC(=O)[C@@H]1CCCN1C(=O)[C@H](CO)NC(=O)[C@H](CO)NC(=O)[C@@H](NC(=O)[C@H](Cc1cnc[nH]1)NC(=O)[C@H](CCC(=O)O)NC(=O)[C@H](Cc1ccc(O)cc1)NC(=O)[C@H](CCCCN)NC(=O)[C@H](CCC(N)=O)NC(=O)[C@H](Cc1ccc(O)cc1)NC(=O)[C@H](CC(=O)O)NC(=O)[C@@H](NC(=O)[C@@H]1CCCN1C(=O)[C@H](CC(=O)O)NC(=O)[C@H](CC(N)=O)NC(=O)[C@H](CC(=O)O)NC(=O)CNC(=O)[C@H](CC(=O)O)NC(=O)[C@@H]1CCCN1C(=O)[C@H](CCC(N)=O)NC(=O)[C@H](Cc1ccc(O)cc1)NC(=O)[C@H](C)NC(=O)[C@H](Cc1c[nH]c2ccccc12)NC(=O)[C@H](Cc1ccccc1)NC(=O)[C@@H](NC(=O)[C@@H](N)CO)[C@@H](C)O)[C@@H](C)O)[C@@H](C)O)C(=O)N[C@@H](C)C(=O)N1CCC[C@H]1C(=O)NCC(=O)N[C@@H](CC(=O)O)C(=O)N[C@@H](Cc1ccc(O)cc1)C(=O)O,/,/,/,/,0
Cc1cc(C)nc(N2CCN(C(=O)c3ccc(S(=O)(=O)N4CCCCCC4)cc3)CC2)n1,-11%,-15%,-1%,-3%,0
COc1ccnc(CSC(N)=Nc2cccc(C(F)(F)F)c2)c1,18µM*,-8%,?,?,-3
CC(C)CSc1ccccc1NC(=O)c1sc2nc(-c3ccncc3)ccc2c1N,-16%,4%,3%,3.2µM*[quencher],/
COc1ccc(-c2cn3nc(N4CCCC(C(=O)Nc5cc(C)cc(C)c5)C4)sc3n2)cc1 (centres undefined),?,-27%,7%,?,/
O=c1[nH]c2ccccc2nc1/C=C(\O)c1cccs1,-16%,16µM*,?,-18%,0
CCCCN(CCCC)S(=O)(=O)c1ccc(NC(=O)c2cccs2)cc1,-4%,-17%,14µM*,?,-1
COc1ccc(CNC(=O)CSc2n[nH]c(-c3ccc(OC)cc3)n2)cc1,-2%,0%,6%,1%,/
COc1ccc(NC(=O)C(Cc2ccccc2)NS(=O)(=O)c2ccc(Br)s2)cc1OC (centres undefined),-3%,5%,?,?,/
NC(=S)Cc1nc(-c2ccccc2)cs1,20µM*,-22%,?,?,0
CN(C(=O)c1ccccc1)C1c2c(ccc3ccccc23)OCC1CO (centres undefined),/,-26%,/,/,0
Fc1cccc(CSc2ncnc3c2ncn3C2CCCCO2)c1 (centres undefined),/,5%,/,/,/
COc1ccc(NC(=O)NCCN2CCN(c3cccc(Cl)c3)CC2)cc1,-17%,-17%,12%,-17%,-32*
Cc1ccccc1Nc1cc(C(=O)NCc2cccs2)c2ccccc2n1,-2%,-14%,-14%,?,/
CC1(C)CC(=O)c2cc(-c3nc(-c4ccc(F)cc4)cs3)c(=O)[nH]c2C1,-9%,-2%,-19%,-13%,/
O=C1C2=CC[C@H]3C(=O)N(Cc4ccccc4)C(=O)[C@@H]3[C@@H]2[C@H](O)[C@@H]2O[C@H]12,?,/,?,-18%[11.6 µM],-3
COc1ccc(-c2[nH]ncc2-c2ccc3c(c2)OCCO3)c(O)c1,-4%,-28%,7%,-28%,0
COC(=O)C1=CN(Cc2ccc(OC)cc2)C=C(C(=O)OC)C1c1cccs1,?,-26%,0%,-29%,-7
CC(C)(C)/C(O)=C(/C#N)c1nc2ccccc2[nH]1,-14%,-11%,-3%,-15%,-1
COc1ccc(-n2c(N)c(C(=O)NCC3CCCO3)c3nc4ccccc4nc32)c(OC)c1 (centres undefined),28µM*,-26%,-2%,?,-30*
